mIDH1 inhibitor = inhibitors of human mutant IDH1 R132H | O75874 | IDH1-R132H enzyme, NADPH consumption, diaphorase/resazurin fluorescence | Potency, µM (titrated, usually from 76.6 µM), for inactives: top-dose activity change, negative = inhibition, most hits filed as inhibitors | 0.093% of 390,000 active; further: potency means the concentration at half of the fitted maximal effect; on the % scale 0 is the no-effect control and ±100 the full control effect; nearly all actives have a fitted effect of over 65% in size
Target sequence (O75874 whole entry R132H, stated change not applied): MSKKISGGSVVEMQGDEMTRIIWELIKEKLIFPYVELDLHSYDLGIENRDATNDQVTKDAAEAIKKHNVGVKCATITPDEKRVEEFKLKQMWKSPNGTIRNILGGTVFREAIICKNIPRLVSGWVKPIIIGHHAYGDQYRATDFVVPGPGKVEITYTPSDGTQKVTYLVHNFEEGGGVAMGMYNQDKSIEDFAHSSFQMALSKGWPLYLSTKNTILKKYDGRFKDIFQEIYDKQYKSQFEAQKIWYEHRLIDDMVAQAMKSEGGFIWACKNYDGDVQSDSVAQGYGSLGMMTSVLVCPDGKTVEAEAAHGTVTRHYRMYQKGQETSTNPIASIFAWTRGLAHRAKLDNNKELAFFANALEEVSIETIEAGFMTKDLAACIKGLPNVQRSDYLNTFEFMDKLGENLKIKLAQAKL
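IDH1-R132H (0.5 ug/mL) preincubated 30 min with compound, then NADPH (0.016 mM) and alpha-KG (2 mM) added; 80 min at RT, pH 7.5. Remaining NADPH coupled via diaphorase/resazurin to fluorescence (540/590 nm); concentration-response curves normalized to no-enzyme control.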
RGS4 inhibitor = human RGS4 inhibition | P49798 | Transcreener GDP fluorescence polarization, RGS4-accelerated GTP hydrolysis | Potency, µM (series often up to 114 µM), without a hit: at the top dose activity change, negative = inhibition, actives largely listed as inhibitors | 0.039% of 390,000 active; further: potency means the concentration at half of the fitted maximal effect; on the % scale 0 is the no-effect control and ±100 the full control effect; nearly all actives have a fitted effect of over 75% in size
Target sequence (P49798 whole entry, looked up): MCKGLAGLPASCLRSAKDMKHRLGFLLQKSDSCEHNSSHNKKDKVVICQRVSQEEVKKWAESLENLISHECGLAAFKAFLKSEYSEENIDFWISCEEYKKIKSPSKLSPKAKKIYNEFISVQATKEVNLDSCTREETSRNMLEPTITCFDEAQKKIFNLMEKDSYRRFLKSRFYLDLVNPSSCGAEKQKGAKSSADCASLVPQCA
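MLSMR compounds (23 nl, pin-transferred) preincubated 10 min at room temperature with a 500nM (2x) first reagent, then RGS4 at 900nM (2x) plus Transcreener GDP mix added; fluorescence polarization (620/688 nm) read before and after 90 min at 30 °C.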
rTrxR1 inhibitor = inhibitors of rat thioredoxin reductase 1 | Potency, µM (highest dose often 114 µM), for the others: top-dose activity change, negative = inhibition, most hits filed as inhibitors | 1% of 390,000 active | AID 588453 | recombinant rTrxR1, NADPH fluorescence consumption, selenite substrate; further: potency means the concentration at half of the fitted maximal effect; on the % scale 0 is the no-effect control and ±100 the full control effect; nearly all actives have a fitted effect of over 65% in size
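Rat TrxR1 (90 nM in the dispensed reagent) was pre-reduced with 400 uM NADPH for 5 min at room temperature, then incubated with compound for 15 min. After 400 uM selenite was added, NADPH fluorescence (Ex 340/Em 450 nm) was followed for 8 min.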
Eya2 phos inh = blocks the phosphatase activity of human Eya2; O00167; recombinant Eya2, OMFP fluorescence dephosphorylation (OMFP is methylfluorescein phosphate); Potency, µM (doses to about 76.9 µM), without a hit: at the highest dose activity, negative = inhibition, hits mostly inhibitors; 0.006% of 330,000 active; AID 488837; further: potency means the concentration at half of the fitted maximal effect; on the % scale 0 is the no-effect control and ±100 the full control effect
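Eya2 (0.2 uM) preincubated 10 min at ambient with compound, then OMFP substrate added at 50 uM; 10 min reaction in 50 mM HEPES pH 7.5, 50 mM NaCl, 5 uM MgCl2, 0.05% BSA, 1 mM DTT. Fluorescence read at Ex 485/Em 525 nm.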
TrxR1 substrate = substrates of rat thioredoxin reductase 1; O89049; purified TrxR1 substrate turnover, NADPH consumption readout; Potency, µM (highest dose often 114 µM), for the others: at the highest dose activity change, negative = substrate turnover; 0.01% of 390,000 active; further: potency means the concentration at half of the fitted maximal effect; on the % scale 0 is the no-effect control and ±100 the full control effect; nearly all actives have a fitted effect of over 50% in size
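Rat TrxR1, dispensed at 90 nM, was prereduced with 400 uM NADPH (final) for 5 min at ~22 deg C, then incubated with compound 15 min before 400 uM selenite. A first-read NADPH fluorescence drop versus no-compound background flagged substrates.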
Resorufin autofl = autofluorescence interference, mutant IDH1 hit counter-screen; shares compounds with mIDH1 inhibitor; Resorufin detection reagent fluorescence interference, cell-free; inhibition of signal, % at 51.2 µM; 750 tested, under 10 active; AID 623980;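 further: 0% = wells with normal resorufin and full inhibition = wells lacking resorufin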
IDH1 WT = wild-type IDH1 (human) inhibition counterscreen | shares compounds with mIDH1 inhibitor | WT IDH1 enzyme, NADPH diaphorase/resazurin fluorescence | Potency, µM (highest dose often 115 µM), without a hit: top-dose activity change, negative = inhibition, hits mostly inhibitors | 9% of 750 active;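 further: potency means the concentration at half of the fitted maximal effect; 0% = full WT IDH1 enzyme control and full inhibition = no enzyme wells; nearly all actives have a fitted effect of over 55% in size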
Target sequence (O75874 whole entry, looked up): as the sequence (O75874 whole entry R132H, stated change not applied) above, with H132R counted along it
IDH1 R132H conf = inhibits human mutant IDH1 enzyme in cherrypick confirmation. 83% of 750 active. shares compounds with mIDH1 inhibitor. AID 624002. IDH1 R132H enzyme, NADPH diaphorase/resazurin fluorescence. Potency, µM (titrated, usually from 76.6 µM), inactives show top-dose activity change, negative = inhibition, most hits filed as inhibitors; further: potency means the concentration at half of the fitted maximal effect; nearly all actives have a fitted effect of over 50% in size
Starred values were filed as active, the others as inactive; ? = inconclusive; / = no result given; [ ] = another dose, or the depositor's remark. An excerpt weighted towards active compounds, which were near 1.1% of everything screened. The call rests on the fitted dose curve; in most records, active means well fitted curve in the direction sought with a large enough effect; inconclusive means small, poorly fitted or top-dose-only effect, or another doubt; inactive means no such curve, though single readings can be large; an effect the other way counts as inactive or inconclusive.

SMILES	mIDH1 inhibitor	RGS4 inhibitor	rTrxR1 inhibitor	Eya2 phos inh	TrxR1 substrate	Resorufin autofl	IDH1 WT	IDH1 R132H conf
CCN1CC=C2C(C#N)=C(N)C(C#N)(C#N)C(c3cc(Cl)ccc3Cl)C2C1 (stereo unspecified)	?	20.0%[11.4 µM]	-14.5%	13.8%	71.8%	3.4	6.2%	-17.3%
CC(C)C[C@@H](CN1CCC[C@@H]1CN1C(=O)C(=O)NC[C@@H]1Cc1ccccc1)N1C[C@H](Cc2ccc(O)cc2)N(CC2CCCCCC2)C(=O)C1=O	28.2µM*	4.5%	11.9%	/	1.2%	-5.6	0.1%	11.2µM*
CCC1C2CN(C(C)=O)CC=C2C(C#N)=C(N)C1(C#N)C#N (stereo unspecified)	?	7.8%	?	18.1%	10.6%	-7.7	37.5%	44.7µM*
CSC1=C(C#N)C(c2ccccc2Cl)C2=C(CCCC2=O)N1 (stereo unspecified)	/	/	/	0.9%[15.4 µM]	/	/	/	/
CC(c1ccccc1)n1c(-c2cccs2)nc2c(c(=O)c3ccccc3n2C)c1=O (stereo unspecified)	31.6µM*	2.6%	11.6%[57.1 µM]	10.9%	4.4%[57.1 µM]	2.5	20.1%	7.94µM*
CCc1ccc(CNC(=O)CN2C(=O)c3cccnc3Oc3ccc(Cl)cc32)cc1	?	1.5%	11.5%	/	-3.3%	-3.5	0.9%	-11.2%
O=c1cc(CN2CCc3ccccc32)nc2sccn12	31.6µM*	-32.2%	1.5%	-13.8%	1.1%[57.1 µM]	-2.8	?	50.1µM*
O=C(CCc1ccc(S(=O)(=O)NCc2ccccc2)cc1)NCc1cccnc1	-1.9%	-3.4%	-10.0%	1.3%	-12.0%	/	/	/
CC1CCCCN1C(=O)COC(=O)CSc1ccc(C(N)=O)cc1[N+](=O)[O-] (stereo unspecified)	5.7%	-12.6%	12.5%[57.1 µM]	/	5.7%[57.1 µM]	/	/	/
COc1cc(Cl)c(C)cc1NC(=O)c1ccc2c(SCC(=O)O)c3c(nc2c1)CCCC3	?	-1.2%	23.6%[57.1 µM]	-10.2%	1.5%[57.1 µM]	5.0	?	28.2µM*
O=C1NC[C@H](Cc2ccccc2)N(C[C@H]2CCCN2C[C@H](Cc2ccccc2)N2C[C@H](Cc3ccc(O)cc3)N(CC3CCCCCC3)C(=O)C2=O)C1=O	?	-51.1%	10.2%	/	0.3%	1.4	-4.7%	10µM*
CC(=O)Nc1ccc(S(=O)(=O)N(C)CC(=O)OC(C)C(=O)N(C)C2CCCCC2)cc1 (stereo unspecified)	-7.0%	-3.7%	10.4%	9.1%	1.7%	/	/	/
Nc1c(S(=O)(=O)O)cc(NC(=O)c2ccccc2)c2c1C(=O)c1ccccc1C2=O	?	?	7.2%	0.3%	-2.3%	-14.0	28.2µM*	14.1µM*
CCN(CC)C(=O)c1sc2c(c1C)c(=O)n(-c1ccccc1)c(=O)n2Cc1c(C)cc(C)cc1C	39.8µM*	-8.9%	17.6%[57.1 µM]	/	6.6%[57.1 µM]	-5.5	-4.8%	35.5µM*
CCCC(=O)OCC(=O)Nc1cc([N+](=O)[O-])ccc1OC	11.5%	14.6%	31.7%	16.3%	5.0%	/	/	/
O=C1c2[nH]nc(-c3ccc(F)cc3)c2C(c2ccccc2F)N1c1ccccc1 (stereo unspecified)	?	-13.0%	-5.2%	/	-4.5%	0.9	1.5%	?
COc1cc(/C=C2\SC(c3ccccc3)=NC2=O)cc(Cl)c1O	58.5µM*	?	-39.2%	18.5%	-4.8%[57.1 µM]	-4.4	7.5%	44.7µM*
Cc1cc(-n2c(=S)sc3c(=O)n(-c4ccc(F)cc4)c(SCC(=O)O)nc32)ccc1Cl	26.1µM*	3.0%	-3.1%	3.2%	-6.7%	-20.3	?	7.94µM*
O=C1CCCC2=C1C(c1cccs1)Nc1ccc3ncccc3c12 (stereo unspecified)	4.0%	-17.9%	1.0%	4.0%	6.2%	/	/	/
COc1ccc(C2c3c(-c4cc(Cl)c(C)cc4O)n[nH]c3C(=O)N2Cc2cccnc2)cc1OC (stereo unspecified)	?	17.2%	2.4%	13.3%	0.5%	7.8	5.2%	28.2µM*
Cn1c2ccccc2c(=O)c2c(=O)n(-c3ccc(F)cc3)c(-c3cccs3)nc21	-16.0%	7.2%	25.7%	8.4%	5.6%	/	/	/
Cc1ccc(N(C(=O)c2snc(C(N)=O)c2N)C(C(=O)NC2CCCC2)c2ccc(C)o2)cc1 (stereo unspecified)	?	-0.3%	-5.0%	-6.0%	12.9%	-0.6	3.0%	20µM*
CCOc1nc(OCC)nc(N2CCC(C)CC2)n1	4.8%	-13.6%[11.4 µM]	8.9%[57.1 µM]	3.8%	6.9%[57.1 µM]	/	/	/
CCC/C=C1\CCCOC(C(=O)NCc2ccc(C)o2)(C(F)(F)F)C1 (stereo unspecified)	/	?	?	/	-1.2%	/	/	/
Cc1cc(C)c(S(=O)(=O)N2CCN(Cc3ccc4c(c3)OCO4)CC2)cc1C	-12.0%	-15.5%	28.2%	/	6.0%	/	/	/
SMILES	mIDH1 inhibitor	RGS4 inhibitor	rTrxR1 inhibitor	Eya2 phos inh	TrxR1 substrate	Resorufin autofl	IDH1 WT	IDH1 R132H conf
O=C(Cc1ccc(F)cc1)NC1CC(=O)N(c2ccc3c(c2)OCCO3)C1 (stereo unspecified)	-1.0%	-5.4%	10.3%[57.1 µM]	/	1.8%[57.1 µM]	/	/	/
COCCN1C(=O)c2[nH]nc(-c3cc(C)ccc3O)c2C1c1ccc(C(C)C)cc1 (stereo unspecified)	?	8.6%	13.4%	/	-3.3%	-2.7	-2.4%	31.6µM*
CC1CCC(NC(=O)c2nc(Cn3ccc([N+](=O)[O-])n3)no2)CC1 (stereo unspecified)	2.4%	-14.5%	29.1%[57.1 µM]	-14.8%	11.0%[57.1 µM]	/	/	/
CCOC(=O)c1ccccc1NC(=O)c1ccc2c(SCC(=O)O)c3c(nc2c1)CCCC3	41.4µM*	-14.4%	-7.8%	10.2%	0.7%	-1.6	70.8µM*	15.8µM*
CCC1=C(c2ccc(C)cc2)S(=O)(=O)N=C1N1CCC(C(=O)NCCCN2CCCCC2)CC1	-2.6%	-26.2%	15.8%	-5.7%	1.7%	/	/	/
COc1ccc(-c2c3c(=O)n(C)c(=O)n(C)c3c3n2-c2ccccc2NC3c2ccc(O)cc2O)cc1 (stereo unspecified)	35.5µM*	14.5%	17.0%	/	-2.6%	-4.9	-26.7%	8.91µM*
CC1CCc2c(sc3nc(C(C)(C)C)nc(N4CCN(C(=O)CCl)CC4)c23)C1 (stereo unspecified)	41.4µM*	-28.9%	?	-3.4%	-6.0%	-4.2	44.7µM*	3.16µM*
S=C(Nc1ccccc1)N(CCN1CCOCC1)Cc1cccc(Cl)c1	1.1%	0.8%	5.6%	7.5%	-0.2%	/	/	/
CCn1c(CNC(=O)C23CC4CC(CC(C4)C2)C3)nnc1SCC(=O)Nc1nnc(C)s1	-4.1%	-13.9%	12.1%[57.1 µM]	-1.0%	10.7%[57.1 µM]	/	/	/

Bioassay records: PubChem BioAssay, National Center for Advancing Translational Sciences (NCATS)
